Assay results from PubChem BioAssay (NCATS).

Assay: qHTS profiling of the MIPE4 collection as inhibitors of Plasmodium falciparum (HB3) proliferation (AID 743347)
Conditions: P. falciparum HB3 in erythrocytes, SYBR Green DNA, 72 h; at 28.5 µM (top of the series) unless noted
Text: Plasmodium falciparum is a virulent malarial parasite that kills 1-2 million people worldwide each year. Transmitted by mosquitoes, the sporozoite form of the parasite enters the blood stream to infect hepatocytes, where they become merozoites that infect red blood cells (erythrocytes). Within erythrocytes, merozoites begin a […] cycle of growth and division, after which the parasite is released to infect new red blood cells. Gametocytes, which form within erythrocytes as well, circulate in the bloodstream and are ingested by the mosquito, thereby completing the life cycle. To profile malarial isolates for differential chemical responses and to identify inhibitors of malarial growth, an assay that measures P. falciparum growth and replication within erythrocytes was employed. This assay uses a DNA binding fluorescent dye (SYBR Green) to detect parasite DNA following cell lysis. Because mature erythrocytes lack DNA, only Plasmodium-derived DNA is detected.
The SYBR Green viability assay was adapted from a method described previously (Plouffe et al., 2008). For screening 3 ul culture medium was dispensed into 1536 well black clear bottom plates (Aurora Biotechnologies) using a Multidrop Combi (Thermo Fisher Scientific Inc.), 23 nL compounds in DMSO were added by a pin tool (Kalypsys), and 5 ul of erythrocytes infected with P. falciparum (0.3% parasitemia, 2.5% hematocrit final concentration) were added. The plates were incubated at 37 C in a humidified incubator in 5% CO2 for 72 h, and 2 ul lysis buffer (20 mM Tris HCl, 10 mM EDTA, 0.16% saponin, 1.6% triton X, 10X SYBR Green I supplied as 10,000X […] by Invitrogen) was added to each well. The plates were mixed for 25 sec with gentle shaking and incubated overnight at room temperature in the dark. The following morning, fluorescence intensity at 485(14) nm excitation and 535(25) nm emission wavelengths was measured on an EnVision (Perkin Elmer) plate reader. Plate reads were normalized relative to the control inhibitor (0.29 uM artemisinin) and vehicle (DMSO) wells present on each plate and then corrected by an algorithm using vehicle-only control plates at the beginning and end of the compound plate stack.

Structure (SMILES) | growth, % of control
COc1ccc2c(Oc3ccc(NC(=O)c4c(C)n(CC(C)(C)O)n(-c5ccccc5)c4=O)cc3F)ccnc2c1 | 13.8%
c1ccc2c(Cc3c[nH]c4ccccc34)c[nH]c2c1 | 23.8%
O=c1[nH]cnc2c1ncn2[C@H]1CC[C@@H](CO)O1 | 659%
Cc1c(O)cccc1C(=O)N[C@@H](CSc1ccccc1)[C@H](O)CN1C[C@H]2CCCC[C@@H]2C[C@@H]1C(=O)NC(C)(C)C | 15.7%
COc1ccc(-c2nc(N3CCOCC3)c3sc(CN(C)c4ncc(C(=O)NO)cn4)cc3n2)cn1 | 2.4%
Cc1ccc(C(=O)Nc2cccc(C(F)(F)F)c2)cc1Nc1nc(-c2cccnc2)nc2c1cnn2C | 10.4%
O=C(Nc1c(Cl)cncc1Cl)c1ccc(OC(F)F)c(OCC2CC2)c1 | 100%
CCn1c(C(=O)N(C2CC2)C2CC2)cc2c3c(ncn3C)c(Nc3cc(C)n(C)n3)nc21 | 11.5%
CO[C@@H](C(=O)N1Cc2[nH]nc(NC(=O)c3ccc(N4CCN(C)CC4)cc3)c2C1)c1ccccc1 | 3.96%
CC(C(=O)O)c1ccc(-c2ccccc2)c(F)c1 (stereo not given) | 96%
CC1(C)S[C@H]2[C@H](NC(=O)[C@@H](N)c3ccc(O)cc3)C(=O)N2[C@@H]1C(=O)O | 6.54%
C[C@]12CCC3c4ccc(O)cc4CCC3C1CCC2=O (stereo not given in full) | 66.9%
CC(C)C(=O)Oc1ccc(CO)cc1[C@H](CCN(C(C)C)C(C)C)c1ccccc1 | 45.5%
NC(=O)c1ccc2nc(-c3ccc(Oc4ccc(Cl)cc4)cc3)[nH]c2c1 | 83.4%
CC(C)(C)COc1ccc(-n2cc(C(=O)O)cn2)cc1C#N | 67.6%
O=C(N[C@@H](c1ccccc1)[C@@H]1CCCCN1)c1cccc(C(F)(F)F)c1Cl | 8.07%
COc1cccc([C@@H](C)NCCCc2ccccc2Cl)c1 | 7.8%
COc1ccc(-c2cc(=O)c3c(O)cc(O)cc3o2)cc1O | 67.5%
CC(=O)Oc1cc2c(s1)CCN(C(C(=O)C1CC1)c1ccccc1F)C2 (stereo not given) | 57.5%
NC(=O)c1cccc2[nH]c(-c3ccc([C@H]4CCCN4)cc3F)nc12 | 2.5%

Structure (SMILES) | growth, % of control
CN(C)c1cc(NC(=O)CNC(C)(C)C)c(O)c2c1C[C@@H]1C[C@H]3[C@H](N(C)C)C(=O)C(C(N)=O)=C(O)[C@@]3(O)C(=O)C1=C2O | 98.7%
CNC(=O)c1ccc2cc(C3(O)CCn4cncc43)ccc2c1 (stereo not given) | 55%
CO[C@H]1C(=O)[C@]2(C)[C@@H](OC)C[C@H]3OC[C@@]3(OC(C)=O)[C@H]2[C@H](OC(=O)c2ccccc2)[C@]2(O)C[C@H](OC(=O)[C@H](O)[C@@H](NC(=O)OC(C)(C)C)c3ccccc3)C(C)=C1C2(C)C | 3.01%
NC(=O)[C@@H](CCC(F)(F)F)N(Cc1ccc(-c2ncon2)cc1F)S(=O)(=O)c1ccc(Cl)cc1 | 73.5%
NC1=N[C@@]2(c3cc(NC(=O)c4ccc(F)cn4)ccc3F)COC[C@@H]2CS1 | 20.1%
CC[C@H]1OC(=O)[C@H](C)C(=O)[C@H](C)[C@@H](O[C@H]2O[C@H](C)C[C@H](N(C)C)[C@@H]2O)[C@](C)(OC)C[C@@H](C)C(=O)[C@H](C)[C@H]2N(CCCCn3cnc(-c4cccnc4)c3)C(=O)O[C@]12C | 9.46%
CNC1CCC(N(Cc2cccc(-c3ccncc3)c2)C(=O)c2sc3c(F)ccc(F)c3c2Cl)CC1 (stereo not given) | 6.39%
N#C[C@H]1C[C@H]2C[C@@H]2N1C(=O)[C@@H](N)C12CC3CC(CC(O)(C3)C1)C2 | 69.2%
C=C1C(=O)OC2C=C(C)CCC=C(C)CCC12 (stereo not given) | 559%
O=c1ccn([C@@H]2O[C@H](CO)[C@H](O)[C@H]2O)c(=O)[nH]1 | 107%
CCN(CC)CCOc1ccc(C(=C(Cl)c2ccccc2)c2ccccc2)cc1 | 9.51%
CC(=O)Nc1ccc([C@H](C)C(=O)Nc2ncc(C(C)C)s2)cc1 | 2.84%
Cc1ccc([C@@H]2O[C@H](CO)[C@@H](O)[C@H](O)[C@@H]2O)cc1Cc1ccc(-c2ccc(F)cc2)s1 | 310%
N[C@H](CSC(c1ccccc1)(c1ccccc1)c1ccccc1)C(=O)O | 4.68%
Oc1ccc(C2CCN(c3ccnc4ccccc34)CC2)cc1O | 3.95%
CC(C)n1cnc2c(NCCCCCCNC(=O)OC(C)(C)C)nc(NCCO)nc21 | 21.3%
O=C(O)CCC1CCC(c2cc(F)ccc2F)(S(=O)(=O)c2ccc(Cl)cc2)CC1 (stereo not given) | 82.6%
NS(=O)(=O)c1ccc(NC2=CC(=O)c3ccccc3C2=O)cc1 | 3.54%
CC(C)OC(=O)CCCC=CC[C@@H]1[C@H](C=C[C@@H](O)COc2cccc(C(F)(F)F)c2)[C@H](O)C[C@@H]1O | 15.8%
Cc1ccc(F)c(NC(=O)Nc2ccc(-c3cccc4[nH]nc(N)c34)cc2)c1 | 9.71%
